In all, about 410,000 compounds went through this assay and about 2,000 (0.49%) were called active. Roughly 8% stayed inconclusive and do not appear here. The call rests on the fitted dose curve; tested in HEK293 reporter line. The full list was thinned out, with actives kept by preference.
Assay: qHTS Assay for Foot and Mouth Disease Virus Antivirals: Primary Screen against the MLPCN compound library; further: nearly all actives have a fitted effect of over 55% in size
Conditions: FMDV antiviral cell-based qHTS; series mostly up to 57.9 µM; activity, negative = inhibition: at the top concentration
Potency means the concentration at half of the fitted maximal effect.

Compound | activity, negative = inhibition | Potency
O=C(Nc1ccccc1)/C(=C/c1ccccc1)c1ccccc1 | -36.4% (inactive) | –
CC12CN(C(=O)c3ccco3)CC(c3ccccc3)(CN(C(=O)c3ccco3)C1)C2=O | -31% (inactive) | –
CC1=[N+](C)c2ccc3ccccc3c2C1(C)C | -33.1% (inactive) | –
Cc1ccc(N/C=C/C(=O)c2ccccc2)cc1C | – | 7.94 µM (active)
COc1ccc(NC(=O)CNC(=O)Cn2c(C)cc3ccccc3c2=O)cc1OC | -31.4% (inactive) | –
O=C(NCCc1nc(-c2ccc(F)cc2)no1)c1ccc(F)cc1 | -36.1% (inactive) | –
O=C(C1=C[C@H](c2ccc3c(c2)OCO3)C[C@H](OCc2ccc(CO)cc2)O1)N1CCN(Cc2ccc3c(c2)OCO3)CC1 | -38% (inactive) | –
Cc1cccnc1Nc1nc(-c2ccccn2)cs1 | – | 11.2 µM (active)
CC(=O)c1ccc(NC(=O)c2noc3c2CCC3)cc1 | – | 20 µM (active)
O=S(=O)(N/N=C\c1ccc2c(c1)OCO2)c1ccc(Cl)cc1 | 102% (inactive) | –
COc1ccc(C(C)=O)cc1COC(=O)CNC(=O)c1ccccc1F | -36.6% (inactive) | –
CCc1nnc(NC(=O)c2cccc(C(=O)Nc3nnc(CC)s3)n2)s1 | -20% (inactive) | –
CCn1c(SCCOc2ccc(Cl)cc2)nnc1-c1cccs1 | -32.5% (inactive) | –
C=CC[C@@H](CC(=O)OC(C)(C)C)C(=O)OC[C@@H]1CCCN1C(=O)[C@@H](CC=C)CC(=O)N[C@@H](CO)Cc1ccccc1 | -31% (inactive) | –
CC1(C(=O)Nc2cccc(Oc3ccccc3)c2)CCN1Cc1cccc2c1OCO2 (stereo not given) | -31.1% (inactive) | –
Cc1ccc(NC(=O)c2ccc(NC(=O)c3ccccc3)cc2)cc1C | -26.7% (inactive) | –
O=C1Nc2ccc(Br)cc2/C1=C/C(=O)c1ccccc1 | -31.5% (inactive) | –
CC(C)(C)OC(=O)N1CCCC(C(=O)Nc2cccc(C(=O)NCc3ccccc3)c2)C1 (stereo not given) | -40.2% (inactive) | –
CCCc1cnc(N2CCN(C(=O)c3ccc(F)cc3)CC2)nc1 | -41.6% (inactive) | –
COc1cccc(Oc2cnc(N)nc2-c2ccc(OC)cc2O)c1 | -31.8% (inactive) | –
CCc1nc(SCC(=O)N2CCN(c3ccccc3)CC2)c2oc3ccccc3c2n1 | – | 25.1 µM (active)
Nc1nc(CSc2n[nH]c(-c3ccccc3)n2)nc(Nc2ccccc2)n1 | – | 25.1 µM (active)
Cc1cc(C)n2nc(SCc3ccc(F)cc3Cl)nc2n1 | -20.5% (inactive) | –
COc1cc(/C=C2/C(=O)ON=C2c2ccccc2)ccc1O | -45.4% (inactive) | –
Cc1oc(-c2ccc(Cl)cc2)nc1CN1CCCC(C(=O)NCCCN2CCCC2=O)C1 (stereo not given) | – | 7.94 µM (active)

Compound | activity, negative = inhibition | Potency
CCC(C)NC(=O)c1cc(-c2ccccc2O)on1 (stereo not given) | 106% (inactive) | –
COc1ccc(NC(=O)c2sc3nc(-c4cc5cccc(OC)c5oc4=O)[nH]c(=O)c3c2C)cc1 | -12.9% (inactive) | –
CC1(Cc2cc(Cl)ccc2C(F)(F)F)C(=O)Nc2c(Cl)cccc21 (stereo not given) | -32.7% (inactive) | –
O=C(Nc1ccccc1)N1CCCN(c2ccc(C(F)(F)F)cn2)CC1 | -41% (inactive) | –
Cc1ccc(-n2ncc3c(N4CCCCC4)ncnc32)cc1 | -57.3% (inactive) | –
CC1(C)Cc2ccccc2-c2nnc(SCC(=O)N3CCN(c4ccccc4)CC3)n21 | – | 7.94 µM (active)
COc1ccc(C(=O)Nc2ccc(C)c(S(=O)(=O)N3CCOCC3)c2)cc1S(=O)(=O)N1CCCC1 | -31.5% (inactive) | –
COc1ccc(CNC(=O)Cn2c(=O)nc(-c3ccccc3)c3ccccc32)cc1OC | – | 20 µM (active)
Cc1ncsc1CCC(=O)N1CCCC(c2nc(-c3ccncc3)ncc2-c2ccccc2)C1 (stereo not given) | -30.6% (inactive) | –
CCCNS(=O)(=O)c1cc(Br)cc2c1N(C(=O)CC)CC2 | 109% (inactive) | –
CC1CCc2sc(C(=O)N3CCN(c4ncccn4)CC3)cc2C1 (stereo not given) | -18.6% (inactive) | –
CN(c1ccccc1)S(=O)(=O)c1cccc(C(=O)Nc2cccc(C(=O)NC3CC3)c2)c1 | -47.3% (inactive) | –
COc1cc(CNc2ncnc3c2ncn3[C@H]2CN(Cc3ccc(F)cc3)C[C@@H](CO)O2)cc(OC)c1OC | -34% (inactive) | –
COc1ccc(-c2cc(C(=O)N3CCCCC3)no2)cc1OC | 101% (inactive) | –
COc1ccc(N(C)S(=O)(=O)c2cccc(C(=O)Nc3nc(C)c(C(C)=O)s3)c2)cc1 | -50.3% (inactive) | –
O=C(CCCc1nc(-c2ccc(Cl)cc2)no1)NC1CCCC1 | -49.9% (inactive) | –
O=C1NC(=O)N(c2ccc3c(c2)OCO3)C(=O)/C1=C/c1ccsc1 | -40.4% (inactive) | –
CCOc1cccc2cc(C(=O)NC(C)c3ccccc3)c(=N)oc12 (stereo not given) | -32% (inactive) | –
COc1cccc(N2C(=O)C3C(C2=O)C3(c2ccccc2)c2ccccc2)c1 (stereo not given) | – | 14.1 µM (active)
COc1cc(OC)c(OC)cc1CN1CCc2nc(N3CCN(c4ncccn4)CC3)ncc2C1 | -25.8% (inactive) | –
CCOC(=O)C1CCCN(S(=O)(=O)c2cc3c(cc2Cl)NC(=O)CO3)C1 (stereo not given) | -31% (inactive) | –
COc1cc(SC)ccc1C(=O)Nc1nc2ccccc2[nH]1 | -100% (inactive) | –
COc1ccc2c(c1OC)C(=O)N1c3ccccc3C(=O)N(c3ccccc3F)C21 (stereo not given) | -36.1% (inactive) | –
CC(C)CN1CCN(C(=O)COC(=O)c2ccc(S(C)(=O)=O)c([N+](=O)[O-])c2)CC1 | -34% (inactive) | –
OC[C@@H]1CN(Cc2ccc(Cl)cc2)C[C@H](n2cnc3c(NC4CCCC4)ncnc32)O1 | -33.7% (inactive) | –

Compound | activity, negative = inhibition | Potency
COc1ccc(/C=N/Nc2cc(C)nc3ccccc23)cc1 | -31% (inactive) | –
Cc1cccc(OCCCCn2nnc3sc4c(c3c2=O)CCC(C)C4)c1 (stereo not given) | -31.6% (inactive) | –
Cc1ccc(C(=O)N2CCN(c3nc4ccccc4n3C)CC2)cc1 | -32% (inactive) | –
O=C(CCCc1nc2ccccc2s1)N1CCN(S(=O)(=O)c2cccs2)CC1 | – | 25.1 µM (active)
CC12C(=O)N(c3cccc(OC(=O)c4ccco4)c3)C(=O)C1C1c3ccccc3C2c2ccccc21 (stereo not given) | -42.3% (inactive) | –
Cc1ccccc1N1CCN(C2CCCN(C(=O)CCC3(C)CC3)C2)CC1 (stereo not given) | -31.3% (inactive) | –
CN1CCN(C(=O)c2cc3nc(-c4ccccc4)cc(C(F)(F)F)n3n2)CC1 | -43.7% (inactive) | –
O=C(/C=C\Nc1ccc2c(c1)OCO2)c1ccc2c(c1)OCO2 | – | 17.8 µM (active)
Cc1ccc(NC(=O)COC(=O)C2CC2C)c(S(=O)(=O)N2CCCCC2)c1 (stereo not given) | -31.9% (inactive) | –
COC(=O)c1ccc(COc2ccc(/C=N/NC(N)=S)cc2)o1 | -33% (inactive) | –
Cc1ccc(N(Cc2cc(=O)[nH]c3ccccc23)C(=O)CCl)cc1 | – | 20 µM (active)
COC(=O)c1[nH]c2ccc(C)cc2c1NC(=O)CN1CCN(c2ccccc2)CC1 | -25.1% (inactive) | –
Cc1cc2ncc(-c3cccs3)nc2cc1C | – | 11.2 µM (active)
COc1cccc(CNC(=O)Cn2cc3c(n2)-c2c(oc(C(=O)N4CCOCC4)c2C)CC3)c1 | -31.3% (inactive) | –
Nc1cccc2c1C(=O)N(CCOc1ccccc1F)C2=O | – | 15.8 µM (active)
COc1ccc(C(=O)NCc2cc(C)nc3ccccc23)cc1 | -41.5% (inactive) | –
CCN(C(=O)COC(=O)/C=C/c1cccc(Br)c1)C1CCS(=O)(=O)C1 (stereo not given) | -39.3% (inactive) | –
CC(C)C1NC(=S)N(C2CCCCC2)C1=O (stereo not given) | -26.9% (inactive) | –
Cc1ccc(-c2nc3cc(NC(=O)C(C)C)ccc3o2)cc1C | – | 22.4 µM (active)
CCCCn1nc2cc(C(=O)NCC34CC5CC(CC(C5)C3)C4)ccc2c1OC | -35.6% (inactive) | –
CCn1c2ccccc2c2cc(NC(=O)COc3ccc(C)c(C)c3)ccc21 | -31.2% (inactive) | –
O=C(c1ccc2c(c1)N(Cc1ccccc1F)C(=O)c1ccccc1S2=O)N1CCN(c2ccccc2)CC1 (stereo not given) | -37.1% (inactive) | –
CC(C)(C)NC(=O)NC(=O)CN1CCN(C(c2ccccc2)c2ccccc2)CC1 | -40.2% (inactive) | –
CN(c1ccc(OCC(=O)Nc2ccc(S(N)(=O)=O)cc2)cc1)S(=O)(=O)c1ccc(F)cc1 | -36.3% (inactive) | –
COc1ccc(-c2cc3c(=O)n(CC(=O)Nc4cccc(Cl)c4)nc(C)n3n2)cc1 | -34.4% (inactive) | –

Compound | activity, negative = inhibition | Potency
CCOC(=O)CNC(=O)CSc1nnc(NC(=O)c2ccc(C)cc2)s1 | – | 12.6 µM (active)
CCc1ccccc1NC(=O)Cn1nc(C)c2nn(-c3ccc(Cl)cc3)c(C)c2c1=O | -30.7% (inactive) | –
CCOc1ccc(N(Cc2cc3cc(C)ccc3[nH]c2=O)C(=O)c2cccc(Cl)c2)cc1 | -31.5% (inactive) | –
O=C1CN=C(c2ccc(Br)cc2)c2c(sc3c2CCCC3)N1CCN1CCCCC1 | -32% (inactive) | –
Cc1cc(NC(=O)c2ccc(S(=O)(=O)N3CCc4ccccc43)cc2)no1 | -32.7% (inactive) | –
N=c1ccn(Cc2ccc(Cl)c(Cl)c2)cc1 | -6.86% (inactive) | –
Cc1ccc(-c2noc(-c3ccc(N4CCCCC4)c([N+](=O)[O-])c3)n2)cc1 | -32.2% (inactive) | –
COc1cc(SC)ccc1C(=O)Nc1ccc(Br)cn1 | – | 8.91 µM (active)
O=C(Nc1ccccc1Cc1ccccc1)c1ccccc1NS(=O)(=O)c1ccc(Cl)s1 | -37.5% (inactive) | –
COc1ccc2[nH]cc(CCNc3ccnc(-c4cccnc4)n3)c2c1 | -32.1% (inactive) | –
O=C(OC1C2CCC1C1CN(CCc3ccccc3)CC12)c1ccccc1 (stereo not given) | -32% (inactive) | –
CCN(Cc1cc(=O)oc2cc(C)ccc12)c1ccccc1 | -38.6% (inactive) | –
O=S(=O)(Nc1ccc2ccccc2n1)c1ccc2c(c1)CCO2 | 113% (inactive) | –
CN(C)S(=O)(=O)c1ccc(C(=O)N2CCC(c3nc4ccccc4o3)CC2)cc1 | -38.5% (inactive) | –
O=C(Nc1cccc(C(F)(F)F)c1)c1ccc2c(c1)nnn2C1CCCC1 | – | 12.6 µM (active)
Cc1ccc(S(=O)(=O)N(C)C)cc1NC(=O)COc1cccc(-n2cnnn2)c1 | -30.7% (inactive) | –
COc1ccc(/C=N/Nc2ccc(C(=O)O)cc2)cc1Br | -84.1% (inactive) | –
COc1ccc(C)cc1S(=O)(=O)Nc1ccccc1 | 103% (inactive) | –
O=C1NC(=O)N(CCc2ccc(F)cc2)C(=O)/C1=C/C=C/c1ccccc1 | – | 10 µM (active)
CCCCC(=O)N1CCN(c2nc3c(C)c(C)ccc3s2)CC1 | -31.7% (inactive) | –
C=CCn1c(SCc2nc3c(c(=O)[nH]c(=O)n3CCCC)n2CCC)nnc1-c1ccccc1 | -30.8% (inactive) | –
COc1cc(C(=O)Nc2ccccc2C(=O)Nc2ccccn2)cc(OC)c1OC | -30.3% (inactive) | –
Nc1nonc1-n1nnc(C(=O)N/N=C/c2ccc(O)cc2)c1COc1ccc(F)cc1 | -32.2% (inactive) | –
Cc1noc(C)c1COc1ccc(C(=O)N2CCN(c3ccccn3)CC2)cc1 | -31.9% (inactive) | –
CCOC(=O)C1(Cc2ccccc2)CCN(Cc2cccn2-c2cccnc2)CC1 | -33.3% (inactive) | –
